# What was measured:
# Assay in all cases: DAPPL (digital affinity profiling via proximity ligation, sequencing); 10 mM Tris-HCl pH 7.5, 50 mM NaCl, 1 mM DTT, 4% glycerol, room temperature, 30 min; GST-TFs on glutathione beads, 16-mer random dsDNA library, 0.1% formaldehyde crosslink after washing; high values mean tight binding
# FEV = molecular target: T1, FEV (Homo sapiens, UniProt Q99581 1-238); settings: protein: recombinant; tags: N-terminal GST; dsDNA, one strand shown
# T1 sequence: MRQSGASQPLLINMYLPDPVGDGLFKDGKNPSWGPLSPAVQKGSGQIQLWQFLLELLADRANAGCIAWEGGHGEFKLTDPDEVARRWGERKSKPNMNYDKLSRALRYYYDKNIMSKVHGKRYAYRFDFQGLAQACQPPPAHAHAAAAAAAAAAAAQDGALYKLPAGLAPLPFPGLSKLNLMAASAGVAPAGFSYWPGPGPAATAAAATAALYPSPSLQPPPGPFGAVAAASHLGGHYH
# Outline: (§1)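 Binding signal is each hexamer's read frequency for a factor divided by its frequency in the tag-only sample. The factors were GST-fused human transcription factors from yeast, captured on glutathione beads, DNA-barcoded and pooled with that sample. Pools were incubated with 200 nmole of a random double-stranded 16-mer DNA library in Tris/NaCl/DTT/glycerol buffer at room temperature for 30 min, then washed, crosslinked with 0.1% formaldehyde, proximity-ligated with BsaI/T4 ligase (1 h, 37 °C), PCR-amplified and sequenced on an Illumina NextSeq500.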
# ETV5 = ETV5 (Homo sapiens, UniProt P41161 1-510); settings: protein: recombinant; tags: N-terminal GST; dsDNA, one strand shown
# Outline: as §1
# HSF1 = HSF1 (Homo sapiens, UniProt Q00613 1-529); settings: protein: recombinant; tags: N-terminal GST; chain copies: 3; dsDNA, one strand shown
# Outline: as §1
# SPIC = molecular target: T2, SPIC (Homo sapiens, UniProt Q8N5J4 1-248); settings: protein: recombinant; tags: N-terminal GST; dsDNA, one strand shown
# T2 sequence: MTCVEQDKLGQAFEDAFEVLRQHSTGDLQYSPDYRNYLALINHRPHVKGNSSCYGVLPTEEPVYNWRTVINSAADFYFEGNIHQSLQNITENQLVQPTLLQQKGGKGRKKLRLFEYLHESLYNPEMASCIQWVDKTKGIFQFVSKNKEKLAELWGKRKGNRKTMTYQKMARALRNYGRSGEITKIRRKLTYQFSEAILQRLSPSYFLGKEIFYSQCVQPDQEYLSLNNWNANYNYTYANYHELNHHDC
# Outline: as §1
# ELF4 = ELF4 (Homo sapiens, UniProt Q99607 1-663); settings: protein: recombinant; tags: N-terminal GST; dsDNA, one strand shown
# Outline: as §1
# ELK4 = molecular target: T3, ELK4 (Homo sapiens, UniProt P28324-2 1-405); settings: protein: recombinant; tags: N-terminal GST; dsDNA, one strand shown
# T3 sequence: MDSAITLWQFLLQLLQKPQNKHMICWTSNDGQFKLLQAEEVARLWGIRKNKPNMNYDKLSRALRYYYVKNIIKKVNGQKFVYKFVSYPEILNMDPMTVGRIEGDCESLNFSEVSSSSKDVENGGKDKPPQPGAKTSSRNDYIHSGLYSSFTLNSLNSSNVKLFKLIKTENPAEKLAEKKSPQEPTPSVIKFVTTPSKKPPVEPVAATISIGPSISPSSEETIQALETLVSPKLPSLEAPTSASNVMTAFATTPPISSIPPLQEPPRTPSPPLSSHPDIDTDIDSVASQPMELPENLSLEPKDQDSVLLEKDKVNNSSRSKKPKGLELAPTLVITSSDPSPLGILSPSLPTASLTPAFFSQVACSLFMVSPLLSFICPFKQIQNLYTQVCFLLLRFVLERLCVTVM
# Outline: as §1
# ETV2 = molecular target: T4, ETV2 (Homo sapiens, UniProt O00321 1-342); settings: protein: recombinant; tags: N-terminal GST; dsDNA, one strand shown
# T4 sequence: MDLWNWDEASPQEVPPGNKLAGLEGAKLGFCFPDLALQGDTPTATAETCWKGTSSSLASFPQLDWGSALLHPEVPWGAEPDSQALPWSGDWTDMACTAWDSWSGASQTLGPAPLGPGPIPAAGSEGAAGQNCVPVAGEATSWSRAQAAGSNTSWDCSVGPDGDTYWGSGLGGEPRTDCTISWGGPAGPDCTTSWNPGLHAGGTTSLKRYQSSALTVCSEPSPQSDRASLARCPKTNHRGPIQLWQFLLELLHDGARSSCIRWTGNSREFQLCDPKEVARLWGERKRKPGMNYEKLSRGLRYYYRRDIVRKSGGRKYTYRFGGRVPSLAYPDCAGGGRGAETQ
# Outline: as §1
# ELF3 = molecular target: T5, ELF3 (Homo sapiens, UniProt P78545 1-371); settings: protein: recombinant; tags: N-terminal GST; dsDNA, one strand shown
# T5 sequence: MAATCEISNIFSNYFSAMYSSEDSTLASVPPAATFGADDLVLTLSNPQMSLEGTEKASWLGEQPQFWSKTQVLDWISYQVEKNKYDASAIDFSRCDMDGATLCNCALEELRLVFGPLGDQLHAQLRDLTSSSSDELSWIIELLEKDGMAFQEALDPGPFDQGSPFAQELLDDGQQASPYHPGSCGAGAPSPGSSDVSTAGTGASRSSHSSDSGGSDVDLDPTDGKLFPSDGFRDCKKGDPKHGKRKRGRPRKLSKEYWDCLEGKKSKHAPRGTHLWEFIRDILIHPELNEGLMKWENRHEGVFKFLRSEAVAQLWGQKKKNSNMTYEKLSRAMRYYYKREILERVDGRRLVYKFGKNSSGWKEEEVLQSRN
# Outline: as §1
# CRX = CRX (Homo sapiens, UniProt O43186 1-299); settings: protein: recombinant; tags: N-terminal GST; dsDNA, one strand shown
# Outline: as §1
# ETV1 = ETV1 (Homo sapiens, UniProt P50549 1-477); settings: protein: recombinant; tags: N-terminal GST; dsDNA, one strand shown
# Outline: as §1
# ERF = molecular target: T6, ERF (Homo sapiens, UniProt P50548 1-548); settings: protein: recombinant; tags: N-terminal GST; dsDNA, one strand shown
# T6 sequence: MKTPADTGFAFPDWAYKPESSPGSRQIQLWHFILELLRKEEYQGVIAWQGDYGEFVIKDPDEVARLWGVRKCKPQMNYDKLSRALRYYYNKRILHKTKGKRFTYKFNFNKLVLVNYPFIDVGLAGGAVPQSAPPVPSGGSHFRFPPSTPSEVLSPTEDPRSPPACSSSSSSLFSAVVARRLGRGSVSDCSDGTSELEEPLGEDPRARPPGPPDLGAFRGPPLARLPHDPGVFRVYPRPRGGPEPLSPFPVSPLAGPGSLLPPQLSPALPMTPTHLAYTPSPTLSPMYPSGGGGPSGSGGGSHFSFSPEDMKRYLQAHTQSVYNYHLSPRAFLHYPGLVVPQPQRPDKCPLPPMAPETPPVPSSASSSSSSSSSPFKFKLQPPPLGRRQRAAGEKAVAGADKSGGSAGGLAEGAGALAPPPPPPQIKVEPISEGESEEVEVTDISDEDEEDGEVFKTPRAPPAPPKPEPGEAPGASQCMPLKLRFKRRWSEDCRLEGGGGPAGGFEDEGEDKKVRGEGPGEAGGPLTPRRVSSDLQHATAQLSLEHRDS
# Outline: as §1
# ETV3L = molecular target: T7, ETV3L (Homo sapiens, UniProt Q6ZN32 1-361); settings: protein: recombinant; tags: N-terminal GST; dsDNA, one strand shown
# T7 sequence: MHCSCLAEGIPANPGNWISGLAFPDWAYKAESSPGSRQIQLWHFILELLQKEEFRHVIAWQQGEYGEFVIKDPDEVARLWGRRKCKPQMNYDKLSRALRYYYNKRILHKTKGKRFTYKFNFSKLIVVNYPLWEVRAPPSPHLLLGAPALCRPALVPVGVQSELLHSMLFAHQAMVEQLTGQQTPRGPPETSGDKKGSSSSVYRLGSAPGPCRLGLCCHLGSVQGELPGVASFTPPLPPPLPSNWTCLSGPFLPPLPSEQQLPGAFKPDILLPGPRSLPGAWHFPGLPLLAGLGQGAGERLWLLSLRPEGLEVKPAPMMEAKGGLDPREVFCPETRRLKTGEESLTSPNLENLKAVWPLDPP
# Outline: as §1
# ETS2 = molecular target: T8, ETS2 (Homo sapiens, UniProt P15036 1-469); settings: protein: recombinant; tags: N-terminal GST; dsDNA, one strand shown
# T8 sequence: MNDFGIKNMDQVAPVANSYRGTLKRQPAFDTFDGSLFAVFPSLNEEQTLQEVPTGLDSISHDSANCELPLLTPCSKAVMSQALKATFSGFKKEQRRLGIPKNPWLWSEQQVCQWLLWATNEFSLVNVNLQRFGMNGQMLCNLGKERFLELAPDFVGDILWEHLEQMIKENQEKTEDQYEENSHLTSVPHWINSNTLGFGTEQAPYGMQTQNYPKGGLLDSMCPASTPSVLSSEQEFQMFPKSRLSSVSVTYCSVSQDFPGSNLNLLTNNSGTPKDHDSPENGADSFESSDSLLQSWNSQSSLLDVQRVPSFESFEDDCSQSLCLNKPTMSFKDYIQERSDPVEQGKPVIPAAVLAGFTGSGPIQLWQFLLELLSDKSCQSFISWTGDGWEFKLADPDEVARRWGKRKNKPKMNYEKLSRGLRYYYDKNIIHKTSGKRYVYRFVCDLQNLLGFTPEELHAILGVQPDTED
# Outline: as §1
# SPDEF = molecular target: T9, SPDEF (Homo sapiens, UniProt O95238 1-335); settings: protein: recombinant; tags: N-terminal GST; dsDNA, one strand shown
# T9 sequence: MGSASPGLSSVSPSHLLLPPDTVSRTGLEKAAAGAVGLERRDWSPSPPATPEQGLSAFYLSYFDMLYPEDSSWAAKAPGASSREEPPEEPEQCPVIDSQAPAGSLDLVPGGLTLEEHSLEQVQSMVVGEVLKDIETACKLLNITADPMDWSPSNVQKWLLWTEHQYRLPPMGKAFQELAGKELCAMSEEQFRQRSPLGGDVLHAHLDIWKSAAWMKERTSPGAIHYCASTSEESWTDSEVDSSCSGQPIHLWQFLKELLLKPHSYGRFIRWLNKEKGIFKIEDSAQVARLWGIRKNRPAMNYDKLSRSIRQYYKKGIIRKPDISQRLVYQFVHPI
# Outline: as §1
# ETV7 = molecular target: T10, ETV7 (Homo sapiens, UniProt Q9Y603 1-341); settings: protein: recombinant; tags: N-terminal GST; dsDNA, one strand shown
# T10 sequence: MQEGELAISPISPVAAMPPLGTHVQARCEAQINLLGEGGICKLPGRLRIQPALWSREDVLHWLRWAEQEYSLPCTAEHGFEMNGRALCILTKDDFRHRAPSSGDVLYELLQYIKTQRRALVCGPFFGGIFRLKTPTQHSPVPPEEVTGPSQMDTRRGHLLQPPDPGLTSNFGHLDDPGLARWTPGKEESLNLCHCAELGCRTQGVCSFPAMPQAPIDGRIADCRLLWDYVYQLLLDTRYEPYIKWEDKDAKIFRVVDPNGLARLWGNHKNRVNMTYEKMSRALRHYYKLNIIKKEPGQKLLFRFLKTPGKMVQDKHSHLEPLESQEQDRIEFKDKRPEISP
# Outline: as §1
# ELF5 = molecular target: T11, ELF5 (Homo sapiens, UniProt Q9UKW6-2 1-255); settings: protein: recombinant; tags: N-terminal GST; dsDNA, one strand shown
# T11 sequence: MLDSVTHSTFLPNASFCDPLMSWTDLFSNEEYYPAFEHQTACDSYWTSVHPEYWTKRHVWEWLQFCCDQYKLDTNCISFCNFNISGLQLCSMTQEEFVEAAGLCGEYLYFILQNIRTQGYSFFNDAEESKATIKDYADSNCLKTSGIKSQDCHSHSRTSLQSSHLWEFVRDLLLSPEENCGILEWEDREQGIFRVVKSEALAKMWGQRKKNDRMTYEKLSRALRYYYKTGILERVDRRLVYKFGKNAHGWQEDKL
# Outline: as §1
# ETV3 = molecular target: T12, ETV3 (Homo sapiens, UniProt P41162-2 1-143); settings: protein: recombinant; tags: N-terminal GST; dsDNA, one strand shown
# T12 sequence: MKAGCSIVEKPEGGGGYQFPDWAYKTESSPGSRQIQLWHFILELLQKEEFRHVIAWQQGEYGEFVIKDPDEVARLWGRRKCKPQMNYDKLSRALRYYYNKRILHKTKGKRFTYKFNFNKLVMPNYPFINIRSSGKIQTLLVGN
# Outline: as §1
# ETV6 = ETV6 (Homo sapiens, UniProt P41212 1-452); settings: protein: recombinant; tags: N-terminal GST; dsDNA, one strand shown
# Outline: as §1
# Chain of ETV5 (P41161 whole entry): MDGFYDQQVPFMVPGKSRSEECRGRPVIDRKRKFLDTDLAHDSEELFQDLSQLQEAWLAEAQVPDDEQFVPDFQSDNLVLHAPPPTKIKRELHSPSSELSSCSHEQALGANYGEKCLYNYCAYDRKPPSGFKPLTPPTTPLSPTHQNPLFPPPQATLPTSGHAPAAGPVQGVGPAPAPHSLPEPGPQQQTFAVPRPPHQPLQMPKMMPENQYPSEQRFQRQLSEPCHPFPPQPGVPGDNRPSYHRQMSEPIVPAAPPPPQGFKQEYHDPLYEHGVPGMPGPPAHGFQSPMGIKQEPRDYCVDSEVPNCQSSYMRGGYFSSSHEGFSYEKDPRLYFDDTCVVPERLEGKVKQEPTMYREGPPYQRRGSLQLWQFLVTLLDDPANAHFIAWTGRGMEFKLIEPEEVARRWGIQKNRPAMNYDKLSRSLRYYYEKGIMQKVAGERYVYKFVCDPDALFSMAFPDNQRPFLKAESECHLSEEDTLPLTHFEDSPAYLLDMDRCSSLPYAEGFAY
# Chain of ETV6 (P41212 whole entry): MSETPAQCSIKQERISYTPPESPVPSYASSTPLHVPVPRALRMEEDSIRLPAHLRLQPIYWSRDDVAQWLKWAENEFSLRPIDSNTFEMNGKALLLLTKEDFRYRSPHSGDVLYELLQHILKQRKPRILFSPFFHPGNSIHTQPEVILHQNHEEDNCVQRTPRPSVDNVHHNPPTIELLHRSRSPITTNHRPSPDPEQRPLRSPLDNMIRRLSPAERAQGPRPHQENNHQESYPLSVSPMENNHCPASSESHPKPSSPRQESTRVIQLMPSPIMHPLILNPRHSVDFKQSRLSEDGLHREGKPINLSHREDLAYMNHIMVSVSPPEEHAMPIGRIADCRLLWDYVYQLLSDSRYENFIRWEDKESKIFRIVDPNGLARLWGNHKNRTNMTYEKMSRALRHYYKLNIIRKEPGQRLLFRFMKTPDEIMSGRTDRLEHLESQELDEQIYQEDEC
# Chain of HSF1 (Q00613 whole entry): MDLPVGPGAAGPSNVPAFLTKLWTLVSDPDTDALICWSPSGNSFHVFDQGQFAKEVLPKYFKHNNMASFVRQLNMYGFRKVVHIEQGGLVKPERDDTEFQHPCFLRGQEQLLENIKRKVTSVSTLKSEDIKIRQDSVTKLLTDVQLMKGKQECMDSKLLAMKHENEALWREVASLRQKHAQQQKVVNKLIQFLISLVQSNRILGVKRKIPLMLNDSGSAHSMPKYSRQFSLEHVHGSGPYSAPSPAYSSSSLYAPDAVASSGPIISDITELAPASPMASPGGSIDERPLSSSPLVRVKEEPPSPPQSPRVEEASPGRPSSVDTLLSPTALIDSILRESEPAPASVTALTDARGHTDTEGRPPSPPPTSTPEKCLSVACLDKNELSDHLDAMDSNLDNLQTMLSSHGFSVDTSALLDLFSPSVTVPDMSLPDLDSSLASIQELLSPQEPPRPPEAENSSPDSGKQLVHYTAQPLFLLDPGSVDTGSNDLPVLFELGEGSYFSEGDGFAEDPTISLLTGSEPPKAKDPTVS
# Chain of ELF4 (Q99607 whole entry): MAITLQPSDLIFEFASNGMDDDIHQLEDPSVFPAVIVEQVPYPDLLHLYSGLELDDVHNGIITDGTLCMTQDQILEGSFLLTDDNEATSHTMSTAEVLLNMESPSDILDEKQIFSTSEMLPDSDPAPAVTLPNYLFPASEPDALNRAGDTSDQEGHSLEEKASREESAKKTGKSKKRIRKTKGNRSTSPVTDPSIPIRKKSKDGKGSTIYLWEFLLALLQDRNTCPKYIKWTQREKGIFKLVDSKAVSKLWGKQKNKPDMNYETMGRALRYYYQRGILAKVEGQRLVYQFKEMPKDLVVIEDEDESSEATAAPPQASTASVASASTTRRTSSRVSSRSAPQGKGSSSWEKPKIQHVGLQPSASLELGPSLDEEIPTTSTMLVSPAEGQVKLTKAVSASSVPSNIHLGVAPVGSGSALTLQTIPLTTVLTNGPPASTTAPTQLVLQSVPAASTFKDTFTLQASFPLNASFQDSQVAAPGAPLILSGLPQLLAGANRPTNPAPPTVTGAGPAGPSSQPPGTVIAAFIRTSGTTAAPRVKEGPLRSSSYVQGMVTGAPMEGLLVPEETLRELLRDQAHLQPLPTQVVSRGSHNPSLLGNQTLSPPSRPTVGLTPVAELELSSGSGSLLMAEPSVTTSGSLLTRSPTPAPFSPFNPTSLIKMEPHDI
# Chain of ETV1 (P50549 whole entry): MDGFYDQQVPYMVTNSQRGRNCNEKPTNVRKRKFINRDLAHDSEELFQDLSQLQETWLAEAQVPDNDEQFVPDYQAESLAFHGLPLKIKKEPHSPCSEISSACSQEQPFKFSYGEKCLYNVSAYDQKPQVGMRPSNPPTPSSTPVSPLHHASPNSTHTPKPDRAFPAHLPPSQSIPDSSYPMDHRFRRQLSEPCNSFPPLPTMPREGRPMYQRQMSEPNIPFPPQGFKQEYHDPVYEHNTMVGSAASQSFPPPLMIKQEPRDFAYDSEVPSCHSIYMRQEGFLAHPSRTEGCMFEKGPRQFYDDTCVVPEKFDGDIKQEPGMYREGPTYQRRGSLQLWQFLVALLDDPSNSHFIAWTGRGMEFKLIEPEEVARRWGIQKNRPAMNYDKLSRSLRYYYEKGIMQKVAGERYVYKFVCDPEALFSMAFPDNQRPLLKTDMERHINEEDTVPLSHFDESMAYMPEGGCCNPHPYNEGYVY
# Chain of CRX (O43186 whole entry): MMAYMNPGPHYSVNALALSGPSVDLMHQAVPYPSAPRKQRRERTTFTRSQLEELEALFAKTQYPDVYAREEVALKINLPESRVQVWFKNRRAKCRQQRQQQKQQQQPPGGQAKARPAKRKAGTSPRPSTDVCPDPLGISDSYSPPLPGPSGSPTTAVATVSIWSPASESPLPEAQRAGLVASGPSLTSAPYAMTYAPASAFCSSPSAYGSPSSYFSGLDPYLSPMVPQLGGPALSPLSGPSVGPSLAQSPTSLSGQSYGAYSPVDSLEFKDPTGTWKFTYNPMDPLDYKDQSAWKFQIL
sequence,measurement,setting,value
CAATAA,binding signal,FEV,"1.1 fold enrichment (6-mer frequency, TF over GST control)"
same,binding signal,ETV5,"1.14 fold enrichment (6-mer frequency, TF over GST control)"
same,binding signal,HSF1,"1.24 fold enrichment (6-mer frequency, TF over GST control)"
same,binding signal,SPIC,"1.2 fold enrichment (6-mer frequency, TF over GST control)"
same,binding signal,ELF4,"1.16 fold enrichment (6-mer frequency, TF over GST control)"
same,binding signal,ELK4,"1.14 fold enrichment (6-mer frequency, TF over GST control)"
same,binding signal,ETV2,"1.14 fold enrichment (6-mer frequency, TF over GST control)"
same,binding signal,ELF3,"1.27 fold enrichment (6-mer frequency, TF over GST control)"
same,binding signal,CRX,"1.46 fold enrichment (6-mer frequency, TF over GST control)"
same,binding signal,ETV1,"1.11 fold enrichment (6-mer frequency, TF over GST control)"
same,binding signal,ERF,"1.15 fold enrichment (6-mer frequency, TF over GST control)"
same,binding signal,ETV3L,"1.13 fold enrichment (6-mer frequency, TF over GST control)"
same,binding signal,ETS2,"1.19 fold enrichment (6-mer frequency, TF over GST control)"
same,binding signal,SPDEF,"1.05 fold enrichment (6-mer frequency, TF over GST control)"
same,binding signal,ETV7,"1.06 fold enrichment (6-mer frequency, TF over GST control)"
same,binding signal,ELF5,"1.06 fold enrichment (6-mer frequency, TF over GST control)"
same,binding signal,ETV3,"1.14 fold enrichment (6-mer frequency, TF over GST control)"
same,binding signal,ETV6,"1.12 fold enrichment (6-mer frequency, TF over GST control)"

# From article PMC7862700, “An all-to-all approach to the identification of sequence-specific readers for epigenetic DNA modifications on cytosine”
